Only some compounds are listed: those with a hit (about 6.1% of all), similar ones and a draw of the others.
D1 ag: human D1 receptor agonism | HEK293 T-REx D1 cells, calcium flux, agonist mode | activation, % at 2 µM | hit rate 1% among 360,000 | AID 504660 | P21728; in the data active = activation above about 30%
Target sequence (P21728 whole entry, looked up): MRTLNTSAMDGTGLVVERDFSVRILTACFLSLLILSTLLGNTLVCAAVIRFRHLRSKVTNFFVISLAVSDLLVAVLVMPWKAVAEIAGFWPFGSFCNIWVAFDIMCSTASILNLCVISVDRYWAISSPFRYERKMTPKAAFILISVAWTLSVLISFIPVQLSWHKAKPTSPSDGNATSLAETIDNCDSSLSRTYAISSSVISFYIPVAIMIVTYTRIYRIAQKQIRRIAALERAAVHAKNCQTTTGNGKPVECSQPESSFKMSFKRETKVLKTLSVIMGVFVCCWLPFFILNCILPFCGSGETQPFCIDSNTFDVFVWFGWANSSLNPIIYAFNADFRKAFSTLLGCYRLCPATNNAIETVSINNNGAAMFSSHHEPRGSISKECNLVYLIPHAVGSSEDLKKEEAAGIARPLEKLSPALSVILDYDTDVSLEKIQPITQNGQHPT
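Agonism was scored from calcium flux recorded over 180 s (1 read/s) after pintool compound addition, following a 10-cycle baseline. Cells were inducible force-coupled HEK293 TREx D1, plated overnight at 30 C and loaded with no-wash calcium dye.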
D1 potentiator: enhances dopamine response at the human D1 receptor | P21728 | HEK293 TREx D1 cells, calcium flux, dopamine EC20 potentiation | potentiation, % at 10 µM | hit rate 0.036% among 360,000; in the data active = potentiation above about 30%
DRD3 agonist: agonists of human D3 dopamine receptor. P35462. D3R DiscoveRx beta-arrestin cells, luminescence, 90 min. max activation, %. hit rate 0.58% among 410,000; in the data active = max activation above about 30%
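Agonist-mode cell screen: cells plated at 1500/well and incubated overnight at 37 °C, then exposed to library compounds for 90 min at 37 °C. Detection reagent was added for 30–60 min at room temperature, and luminescence was read.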
D1 antag: blocks dopamine activation of the human D1 receptor | hit rate 3.2% among 360,000 | HEK293 TREx D1 cells, calcium flux, dopamine EC80; stronger effect = lower value | activity change, negative = inhibition, % at 10 µM | P21728 | AID 504652; in the data active = activity change below about -30%
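After overnight tetracycline induction at 30 C, force-coupled D1 HEK293 cells took up a no-wash calcium dye at room temperature. Compounds were added and monitored 180 s, and the response to EC80 dopamine was then recorded.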
DRD3 antagonist: blocks the human D3 dopamine receptor. P35462. D3R cells, DiscoveRx beta-arrestin luminescence, antagonist mode; stronger effect = lower value. max response, negative = inhibition, %. hit rate 2.5% among 360,000. AID 652054; in the data active = max response below about -50%; inconclusive = no clear call, values can overlap the other calls
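Cells plated overnight at 1500 cells/well, then exposed to library compounds with dopamine controls for 90 minutes at 37 degrees C. DiscoveRx reagent added for 30–60 minutes at room temperature; luminescence read, quantitative HTS format.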
Large screens that a line does not name were inactive; ! = not active in a repeat.

COc1ccc(N2CCN(CC(O)COc3ccc(C(C)C)c(C)c3)CC2)cc1 (stereo unspecified)	none (no result: DRD3 antagonist)
O=c1c2cccnc2[nH]c(=S)n1CCCN1CCN(c2ccccc2F)CC1	DRD3 antagonist -54.6
Cc1cccc(N2CCN(S(=O)(=O)c3ccc4c(c3)NC(=O)CS4)CC2)c1C	none
COc1ccccc1N1C(=O)C2C(C(=O)c3ccccc3)=NN(c3ccccc3OC)C2C1=O (stereo unspecified)	D1 ag 78
COc1cccc(CN2C(=O)CN(C3CCCCC3)C(=O)C2c2ccc(OC)c(OC)c2)c1 (stereo unspecified)	none (no result: DRD3 antagonist)
Cn1cnc(S(=O)(=O)N2CCC(C(=O)Nc3ccc(Cl)c(C(F)(F)F)c3)CC2)c1	none (no result: DRD3 antagonist)
O=S(=O)(Nc1c(Br)cc(Br)c2cccnc12)C1CC1	none (no result: DRD3 agonist, DRD3 antagonist)
CN(C)[C@@H](CO)c1nnc([C@H](Cc2ccc(O)cc2)NC(=O)C2CCNCC2)o1	none
CCOc1ccc(-c2cc3c(=O)n(Cc4nc(-c5ccccc5OCC)oc4C)ccn3n2)cc1Cl	none (no result: DRD3 antagonist)
O=C(CSc1nc(-c2ccccc2)[nH]c1-c1ccc(F)cc1)NC1CCCC1	none (no result: DRD3 antagonist)
O=C(COc1ccc(Cl)cc1)OCC(=O)N1CCCC1	none
CCOC(=O)C1=C(CN(CC)Cc2ccccc2)NC(=O)NC1c1ccc(OC(C)C)cc1 (stereo unspecified)	D1 antag -44.9 (no result: DRD3 antagonist)
CC(=O)c1cc(-c2ccccc2)n(CCC(=O)Nc2nc3c(C)cccc3s2)c1C	none (no result: DRD3 antagonist)
COc1cccc(NC(=O)c2csc3c2CCCCC3)c1	DRD3 agonist 44 (no result: DRD3 antagonist)
O=C(NCCN1CCN(c2ccccc2)CC1)C1CCN(S(=O)(=O)c2cccc3nonc23)CC1	DRD3 agonist 41.4
COC(=O)/C=c1\sc2ncnn2c1=O	DRD3 antagonist -69
CC(=O)c1ccc(C(=O)N2CCc3c([nH]c4ccccc34)C2c2ccccn2)s1 (stereo unspecified)	D1 antag -31
CCOC(=O)c1ccc(Nc2cc(C)nc(-c3ccccc3O)n2)cc1	DRD3 agonist 68.3
CCn1c(CNc2nc3ccccc3n2C(C)C)nc2ccccc21	DRD3 antagonist -59
Cc1ccc(CCNC(=O)C2CCN(Cc3nc(-c4ccccc4C)oc3C)CC2)cc1	none (no result: DRD3 antagonist)
Cc1ccc(NC(=O)CCN2C(=O)c3cccc4cccc(c34)C2=O)cc1	D1 antag -33
COCCCNC(=O)N1c2ccccc2Sc2ccccc21	none
CCCN1CCC(NC(=O)CCc2nnc(-c3ccccc3)o2)CC1	DRD3 antagonist -53
CCn1c(SCC(N)=O)nnc1-c1ccco1	none
O=c1c(Br)ccc(Br)cc1Br	DRD3 antagonist -114 (no result: D1 ag, D1 potentiator, D1 antag)
O=C(Nc1cc(F)ccc1F)N1CCC(CN2CCCC2)CC1	none (no result: DRD3 antagonist)
CNCCCN1c2ccccc2CCc2ccccc21	DRD3 antagonist -75
O=C(OCC1CCNCC1)c1ccc(F)cc1	DRD3 antagonist -55 (no result: D1 ag, D1 potentiator, D1 antag)
O=C(O)c1ccc(CN2C(=O)CSC2=S)cc1	D1 ag 31
O=C(Cc1ccccc1)Nc1sc2c(c1C(=O)Nc1ccc(Br)cc1)CCCC2	none (no result: DRD3 antagonist)
CCOC(=O)c1cc2cc(CC(=O)c3ccc(OCC)cc3O)ccc2o1	none
CC(C)CC(=O)Nc1nc2nc(-c3ccccc3)cc(=O)n2[nH]1	none (no result: DRD3 antagonist)
COc1cc(C(CCN2CCCC(C)C2)c2c(OC)cc(OC)c3c(-c4ccccc4)cc(=O)oc23)cc(OC)c1OC (stereo unspecified)	DRD3 antagonist -51
O=C(NCc1ccc(Cl)cc1)C(=O)NCC(c1ccco1)S(=O)(=O)c1cccs1 (stereo unspecified)	none (no result: D1 antag, DRD3 antagonist)
C#CCOCCOCCOCCNc1nc(N2CCN(C(=O)CCCCCCCCCCNC(=O)Cn3cc(CCCCCN)nn3)CC2)nc(N2CCN(C(=O)CCCCCCCCCCNC(=O)[C@H](CO)n3cc(CCCCCN)nn3)CC2)n1	D1 ag 84.8
CC(=O)N1CCOc2ccc(S(=O)(=O)NCc3ccccc3Cl)cc21	D1 antag -32.1
Cc1nn(-c2ccccc2)c(Cl)c1/C=N/Nc1ccc(S(=O)(=O)Nc2ccccc2C(=O)O)cc1[N+](=O)[O-]	D1 antag -32, DRD3 antagonist inconclusive
CCN1CCc2nc(N)oc2CC1	DRD3 agonist 41.2!
CCOc1ccc(S(=O)(=O)Nc2ccccc2SC)cc1	DRD3 antagonist -64.6
COc1ccc(CN2CCC(Cc3ccccc3)CC2)cc1OC	DRD3 antagonist inconclusive
O=C(NCCCN1CCN(c2ccccc2F)CC1)Nc1ccccc1[N+](=O)[O-]	D1 antag -53.8, DRD3 antagonist -88.8
CCOc1ccc(-n2nc3ccc(NC(=O)c4ccc(C)cc4C)cc3n2)cc1	none (no result: DRD3 antagonist)
Cc1ccc(C)c(NC(=O)C2CCCN2S(=O)(=O)c2ccc3c(c2)CCCC(=O)N3)c1 (stereo unspecified)	none (no result: DRD3 antagonist)
CC(=O)c1ccc(N2CCN(C(=O)c3cc4cc5cc(C)ccc5nc4s3)CC2)cc1	none (no result: DRD3 antagonist)
O=C(c1ccc(C(F)(F)F)cc1)N1CCC(c2noc(-c3ccc(S(=O)(=O)N4CCCC4)cc3)n2)CC1	none (no result: DRD3 antagonist)
COC(=O)Nc1ccc(S(=O)(=O)N2CCCc3ccccc32)cc1	D1 antag -38
Cc1cccc(Cc2cnc(NC(=O)C3Cc4ccc(C)cc4C(=O)O3)s2)c1 (stereo unspecified)	none (no result: DRD3 antagonist)
COc1ccc(C(CC(=O)N2CCCC2)c2c(OC)cc(OC)c3c(-c4ccccc4)cc(=O)oc23)cc1 (stereo unspecified)	none
Cc1nc(-c2cccc(NC(=O)COc3ccc(Cl)cc3)c2)cs1	D1 antag -43.6
O=C(NCc1cccc(Br)c1)c1cnn(-c2ccc(F)cc2)c1-n1cccc1	none (no result: DRD3 antagonist)
CSc1oc(-c2ccco2)nc1S(=O)(=O)c1ccccc1	none
C#CCNC(=O)C1=C[C@@H](c2ccc(Br)cc2)[C@H](CCCO)[C@@H](OCC)O1	none
COc1ccc(NS(=O)(=O)c2cccc(C(=O)NCC(c3ccc(OC)cc3)N3CCCCC3)c2)cc1 (stereo unspecified)	DRD3 antagonist -57 (no result: D1 ag, D1 potentiator, D1 antag)
CCC(=O)Nc1nc2n(n1)C(c1ccc(OC)cc1)C=C(c1ccccc1)N2 (stereo unspecified)	D1 ag 69 (no result: DRD3 agonist, DRD3 antagonist)
COc1ccc(C(=O)Nc2cccc(C(=O)N/N=C/c3ccc(OC)cc3OC)c2)cc1	D1 antag -48
COc1cccc(CNC(=O)CCn2c(=O)c3cccn3c3ccc(F)cc32)c1OC	none (no result: DRD3 antagonist)
COc1cc(CNc2ccc3[nH]c(=O)[nH]c3c2)ccc1OCc1ccccc1C	D1 antag -57
CCCCCCCCCCCCCCCCCCOP(=O)([O-])OC1CC[N+](C)(C)CC1	none (no result: D1 ag, D1 potentiator, D1 antag, DRD3 antagonist)
CCCC(c1nnnn1Cc1ccco1)N1CCN(c2cc(Cl)ccc2C)CC1 (stereo unspecified)	DRD3 antagonist -62
CCn1c(SCC(=O)NC)nnc1C(C)C	DRD3 antagonist -52
Cc1ccc(Nc2ncnc3onc(C)c23)cc1Cl	none (no result: DRD3 antagonist)
COC(=O)NC(=S)Nc1ccc(Oc2ccc(Cl)cc2Cl)c(Cl)c1	DRD3 antagonist -64.8
Clc1cccc(CN2CCc3c([nH]c4ccccc34)C2)c1Cl	none

Assay outcomes deposited in PubChem by National Center for Advancing Translational Sciences (NCATS).
